Reference: PubChem BioAssay AID493034 (The Scripps Research Institute Molecular Screening Center, 2011)
The campaign covered roughly 2,400 compounds. About 2,200 (92%) were called active.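 Rule for the calls: active = mean inhibition over triplicate runs exceeds the cutoff derived for the earlier primary screen (cut at about 25% in these data); inactive = the rest.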 The set was probably picked from earlier hits. The list shows a part of the results.

molecular target: Platelet-activating factor acetylhydrolase IB subunit alpha2 (Homo sapiens) (UniProt P68402); experiment: PAFAH1B2 inhibitors, confirmation, biochemical, fluorescence polarization, FP-rhodamine probe, triplicate (AID 493034); conditions: recombinant PAFAH1B2, FP-rhodamine probe fluorescence polarization; at 3.39 µM; stronger effect = higher value;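 note: 0% = enzyme with DMSO and 100% = wells lacking PAFAH1B2 protein; inhibitors lower polarization by leaving the probe unbound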
Sequence (P68402 whole entry, looked up): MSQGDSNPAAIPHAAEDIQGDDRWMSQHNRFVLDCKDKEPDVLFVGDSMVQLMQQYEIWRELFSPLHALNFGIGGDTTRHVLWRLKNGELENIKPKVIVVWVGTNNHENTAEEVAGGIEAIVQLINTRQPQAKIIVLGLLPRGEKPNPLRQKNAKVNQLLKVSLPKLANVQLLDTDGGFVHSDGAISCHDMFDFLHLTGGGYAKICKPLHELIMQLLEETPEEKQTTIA

SMILES | inhibition
Cc1nn(-c2ccccc2)c2c1CC(=O)Nc1ccccc1-2 | 23.1% (inactive)
CC(C)(c1ccc(O)cc1)c1ccc(O)cc1 | 42.2% (active)
Cc1ccc(-c2csc(N)n2)cc1 | 63.1% (active)
CC(C)(C)[C@H]1COC(=O)[C@@H](Cc2ccc(F)cc2)C/C=C\C[C@@H](CC(=O)N[C@@H](CO)Cc2ccccc2)C(=O)N1 | 32.7% (active)
CC(C)(C)CC(C)(C)c1ccc(O)c(CN2CCN(CCC#N)CC2)c1 | 32.4% (active)
CCc1ccc(C2CC(c3ccc(Cl)cc3)n3nc(N)nc3N2)cc1 (configuration not stated) | 30.1% (active)
O=[N+]([O-])c1cc(-c2csc(NCCc3nc4cc(C(F)(F)F)ccc4n3CCCO)n2)ccc1Cl | 14.9% (inactive)
Nc1n[nH]c2c1C1(CCCCC1)Cc1ccccc1-2 | 22% (inactive)
COc1ccc(NC(=O)O/N=C/c2ccc(Br)cc2)cc1 | 7.26% (inactive)
N#Cc1c(-c2ccccc2)nc(SCC(=O)N(c2ccccc2)c2ccccc2)[nH]c1=O | 38.8% (active)
COc1ccccc1CNC(=O)COC(=O)c1ccc(C(=O)c2ccccc2)cc1 | 3.07% (inactive)
CC(CC(=O)NCCc1ccc(Cl)cc1)S(=O)(=O)c1ccc2c(c1)NC(=O)CO2 (configuration not stated) | 22.4% (inactive)
O=C(CCN1C(=O)/C(=C/c2ccccc2Cl)SC1=S)NC1=NCCS1 | 6.52% (inactive)
Cc1ccc(NC(=O)O/N=C/c2ccc(Br)cc2)cc1 | 15.5% (inactive)
CN(C)C(=O)NC1CCCCCCCCCCC1 | 22.7% (inactive)
CC1=C(C(=O)OCC(Br)(Br)Br)C(c2cccc([N+](=O)[O-])c2)NC(=O)N1CCCC(=O)O (configuration not stated) | 90.6% (active)
C=C[C@]1(C)C=C2CC[C@H]3[C@@](C)(CCC[C@@]3(C)C(=O)O)[C@@H]2CC1 | 30.9% (active)
COc1ccccc1NC(=O)COC(=O)C12CC3CC(CC(Br)(C3)C1)C2 | 26.2% (active)
NC1=NC(=O)/C(=C/c2cn(CCC(=O)O)nc2-c2ccc(Cl)cc2)S1 | 24.1% (active)
CCN(c1ccccc1)S(=O)(=O)c1cc(C(=O)O)ccc1C | 45.1% (active)
CCOC(=O)c1sc(N(Cc2ccccc2)C(=O)COC(=O)c2ccccc2O)nc1C | 1.5% (inactive)

SMILES | inhibition
CCCCNC(=O)Oc1ccc(C(=O)N2c3ccccc3NC(=O)C2C)cc1 (configuration not stated) | 41.2% (active)
Cn1cnc2cc(NCc3ccc(Cl)cc3)ccc21 | 35.2% (active)
N#Cc1c(N)[nH]c2ccc(Sc3ccccc3)cc12 | 33.8% (active)
O=c1[nH]c(NCCO)nc2c1C1(CCCC1)Cc1ccccc1-2 | 22.6% (inactive)
Cc1ccc(SCC(=O)NC(C)c2ccccc2)cc1 (configuration not stated) | 21% (inactive)
Cc1ccc(S(=O)(=O)Nc2ccccc2-c2ccccc2NS(=O)(=O)c2ccc(C)cc2)cc1 | 43.8% (active)
Oc1ccc(C23CC4CC(CC(C4)C2)C3)cc1O | 33.2% (active)
O=C(CN1CCN(S(=O)(=O)c2ccc(Br)s2)CC1)NC1CCCCC1 | 22.8% (inactive)
Nc1ccc(CSc2ccccc2)cc1 | 30.1% (active)
CCOc1cc(Br)cc(C(c2c(C(=O)O)[nH]c3ccccc23)c2c(C(=O)O)[nH]c3ccccc23)c1O | 62.7% (active)
CC(C(=O)Nc1ccccc1-c1ccccc1)N1CCN(S(=O)(=O)c2ccccc2)CC1 (configuration not stated) | 22% (inactive)
COc1ccc(S(=O)(=O)Nc2ccc3c(c2)C(=O)N([C@@H](C)CO)C[C@H](C)[C@H](CN(C)S(=O)(=O)c2ccc(F)cc2)O3)cc1 | 22.2% (inactive)
Cc1noc(NS(=O)(=O)c2ccc(NC(=O)CC34CC5CC(CC(Br)(C5)C3)C4)cc2)c1C | 30.9% (active)
C[C@H](CO)N1C[C@H](C)[C@@H](CN(C)C(=O)Nc2ccc(C(F)(F)F)cc2)Oc2c(NC(=O)Nc3ccccc3)cccc2C1=O | 42.3% (active)
CCCCOc1ccc(S(=O)(=O)NC(=O)NCc2ccc(OCCC)cc2)cc1 | 32.1% (active)
O=C(O)c1cccc(COc2ccc3c(c2)CCC3)c1 | 40% (active)
CC(C)C1Nc2ccc(S(N)(=O)=O)cc2C2C=CCC21 (configuration not stated) | 23% (inactive)
CC1CCN(S(=O)(=O)c2ccc(NC(=O)CN3CCOCC3)cc2)CC1 | 20.2% (inactive)
CCN(C(=O)COC(=O)c1cc(NS(=O)(=O)c2ccc(Cl)c([N+](=O)[O-])c2)ccc1O)C1CCCCC1 | 36.1% (active)
CCC(=O)Nc1cc(C)c(NC(=O)C23CC4CC(CC(C4)C2)C3)cn1 | 22.1% (inactive)
O=C(O)CNC(=O)C12CC3CC(CC(Cl)(C3)C1)C2 | 22.2% (inactive)

SMILES | inhibition
O=C(Cc1ccc(Br)cc1)c1ccc(O)cc1O | 70.8% (active)
Cc1nc(N)nc(N)c1/C=C/C(C)(C)c1ccc(Cl)cc1 | 66.2% (active)
Cc1ccc(CN=C2NC(=O)C(CC(=O)NCCc3ccccc3)S2)cc1 (configuration not stated) | 51.6% (active)
O=C(O)CN1C(=O)C2C3CC(C2C1=O)C1C(c2ccc(F)cc2)c2sc(=O)[nH]c2SC31 (configuration not stated) | 54.6% (active)
O=C(O)c1[nH]c2ccccc2c1C(c1cc(Br)ccc1O)c1c(C(=O)O)[nH]c2ccccc12 | 89.5% (active)
CCOC(=O)c1sc(NC(=O)CN(CC(C)C)CC(C)C)c(C(=O)OCC)c1C | 6.46% (inactive)
Nc1nn(S(=O)(=O)c2ccccc2)cc1-c1ccc([N+](=O)[O-])cc1 | 24% (inactive)
S=c1[nH]cnc2sc(-c3ccccc3)cc12 | 37.9% (active)
C=C1C(=O)[C@@]23[C@H](O)C[C@@H]4C(C)(C)CC[C@H](O)[C@]4(C)[C@@H]2C[C@H](O)[C@@H]1[C@H]3O | 69.2% (active)
O=C(NCc1ccc(Cl)cc1)C(=O)NCC1OCCN1S(=O)(=O)c1cc(F)ccc1F (configuration not stated) | 20.3% (inactive)
CC(Oc1ccc2c(-c3ccccc3)cc(=O)oc2c1)C(=O)NC(Cc1c[nH]c2ccc(O)cc12)C(=O)O (configuration not stated) | 55.9% (active)
Nc1scc(-c2ccncc2)c1Cl | 91.5% (active)
C=CCSc1n[nH]c2nc3c(c(=O)n12)C1(CCCC1)Cc1ccccc1-3 | 46.3% (active)
COc1ccccc1N1CCN(S(=O)(=O)c2ccc(Cl)cc2)CC1 | 24.1% (inactive)
O=C(O)CCc1ccc(-c2ccc(Br)cc2)n1-c1ccc(O)cc1 | 31.6% (active)
CN(Cc1cccs1)C(=O)CCNS(=O)(=O)c1ccc(Br)cc1 | 21.4% (inactive)
COc1cc(/C=N/N(C)S(=O)(=O)c2ccc(C)cc2)cc([N+](=O)[O-])c1O | 30.5% (active)
CC1CCN(S(=O)(=O)c2ccc(N=NC3=C(O)CC(C)(C)CC3=O)cc2)CC1 | 49.4% (active)
O=C(O)COc1ccccc1-c1nc(-c2ccccc2)c(-c2ccccc2)[nH]1 | 24% (inactive)
O=C(O)c1ccccc1C(=O)NCCc1c(C(=O)O)[nH]c2ccc(Cl)cc12 | 26% (active)
O=C(O)c1[nH]c2ccccc2c1C(c1c(F)cccc1Cl)c1c(C(=O)O)[nH]c2ccccc12 | 33.3% (active)

SMILES | inhibition
CC(C)CC(C(=O)O)N1C(=O)C2C3CC(C2C1=O)C1C(c2ccccc2)c2sc(=O)[nH]c2SC31 (configuration not stated) | 39.3% (active)
Cc1ccc(S(=O)(=O)N2CCN(C(=S)NCCc3ccccc3)CC2)cc1 | 34.8% (active)
Cc1c(NC(=O)CCSc2ccc(Cl)cc2)c(=O)n(-c2ccccc2)n1C | 24% (inactive)
CCNC(=S)NNC(=O)c1cc(-c2cccc(C)c2)nc2ccccc12 | 14.3% (inactive)
C[C@H](NC(=O)c1nc[nH]c1C(=O)NCC(=O)OCc1ccccc1)c1ccccc1 | 23.8% (inactive)
O=C(CCNS(=O)(=O)c1ccccc1)NCCCSc1ccccc1 | 22.4% (inactive)
O=C(Nc1sc(-c2ccccc2)cc1C(=O)O)c1ccccc1 | 28.8% (active)
COC(=O)c1sc(-c2ccc(Cl)cc2)cc1NC(=O)COCC(=O)O | 11.5% (inactive)
C=CC[C@H](CC(=O)N(CCO)Cc1ccccc1)C(=O)N[C@H](COC(=O)[C@@H](CC=C)Cc1ccc(F)cc1)Cc1ccccc1 | 58% (active)
O=C(CSc1n[nH]c(-c2ccc(S(=O)(=O)N3CCCCC3)cc2)n1)Nc1nccs1 | 44.6% (active)
C[C@@H]1COC(=O)[C@H](Cc2ccc(F)cc2)C/C=C\C[C@@H](CC(=O)NCCO)C(=O)N1 | 22.3% (inactive)
CN1CCN(S(=O)(=O)c2ccc(Sc3nnnn3-c3ccccc3)c([N+](=O)[O-])c2)CC1 | 41.1% (active)
O=C(N/N=C/c1cc([N+](=O)[O-])ccc1O)NC12CC3CC(CC(C3)C1)C2 | 79.6% (active)
CC(C)C(C(=O)Nc1nccs1)c1ccc(Cl)cc1 (configuration not stated) | 17.2% (inactive)
CC(C)(C)Cc1nnc(NS(=O)(=O)c2ccc(F)cc2)s1 | 20.3% (inactive)
O=C(/C=C/c1ccc(O)c(O)c1)OCCc1ccccc1 | 19.7% (inactive)
OC(c1ccccc1)(c1ccc(F)cc1)C(c1ccccc1)N1CCOCC1 (configuration not stated) | 21.9% (inactive)
O=C(O)CC/C(=C\c1ccc(N2CCCC2)c([N+](=O)[O-])c1)c1nc2ccccc2s1 | 84.2% (active)
O=C(O)c1[nH]c2ccccc2c1C(c1ccccc1)c1c(C(=O)O)[nH]c2ccccc12 | 75.9% (active)
